Values joined by “and” are separate entries in the source; they are usually repeats but may differ in a detail not shown here. Equal entries are not always repeated. For some of these results: Potency and affinity values are given separately. Inconclusive results are not listed. Active and inactive are the calls of the source. Unless noted, no rule for the calls is given here.

Test [1] in a line: fungal growth arrest, C. neoformans – Alamar Blue, cherry-picks, dose response (AID 686998;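 active = falling signal with fitted half-maximal potency no higher than twice the top valid tested dose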). On the technique in general: The colour change of resazurin is a common sign of viable cells or microbes.
A short description of test [2]: viability loss in HepG2 hepatoma cells – cell-based, cherry-picks, set 2, cytotoxicity control, dose response (AID 687002;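 active = a dose-response fit showing signal loss, with half-maximal concentration no higher than twice the top tested dose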).
Test [3] is described as follows: resazurin metabolic signal in HepG2 cells – cell-based, resazurin fluorescence, 24 h, PK04 Diversity Set, profiling panel (AID 1172). The following applies: HepG2 viability, higher = more signal.
Test [4] in a line: budding yeast growth changes without added modifier – OD600, strain BY4716, 24 h, basal condition, primary screen (AID 1173). The note with it: S. cerevisiae BY4716 growth, OD600, 24 h; higher = more signal, called active from +8 up or from −8 down unless noted.
Test [5] is described as follows: viability profiling in MM1S myeloma cells – cell-based, resazurin fluorescence, basal, 24 h, PK04 Diversity Set, profiling panel (AID 1174).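 Also: MM1S multiple myeloma cell line.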 The following applies: higher = more signal, called active from +8 up or from −8 down unless noted.
The target in test [6] is Dihydroorotate dehydrogenase (quinone), mitochondrial (Plasmodium falciparum (isolate 3D7)) (UniProt Q08210). Description: inhibition of P. falciparum DHODH – biochemical, C-terminal His tag, absorbance 600 nm, primary screen (AID 1175).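 Also: recombinant parasite enzyme with a five histidine tag at its C terminus.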 The following applies: PfDHODH enzyme, DCIP absorbance 600 nm; higher = more signal, called active from +8 up or from −8 down unless noted.
Chain of Dihydroorotate dehydrogenase (quinone), mitochondrial (Plasmodium falciparum (isolate 3D7)) (Q08210 whole entry, looked up): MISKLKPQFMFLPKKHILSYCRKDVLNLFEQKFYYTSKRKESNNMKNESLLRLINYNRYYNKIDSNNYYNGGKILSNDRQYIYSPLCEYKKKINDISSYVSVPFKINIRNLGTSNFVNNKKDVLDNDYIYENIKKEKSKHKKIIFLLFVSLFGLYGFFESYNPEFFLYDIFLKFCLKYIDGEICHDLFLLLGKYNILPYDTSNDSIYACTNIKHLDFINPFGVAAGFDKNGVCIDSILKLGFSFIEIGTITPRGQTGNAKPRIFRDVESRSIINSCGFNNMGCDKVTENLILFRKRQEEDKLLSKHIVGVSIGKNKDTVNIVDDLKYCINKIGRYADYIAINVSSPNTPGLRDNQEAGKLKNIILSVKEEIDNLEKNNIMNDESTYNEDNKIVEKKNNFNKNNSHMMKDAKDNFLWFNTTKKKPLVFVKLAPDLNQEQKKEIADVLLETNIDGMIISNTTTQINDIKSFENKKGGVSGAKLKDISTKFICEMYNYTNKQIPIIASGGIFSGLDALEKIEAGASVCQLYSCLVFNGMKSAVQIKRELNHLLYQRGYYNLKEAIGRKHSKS

A short description of test [7]: inhibition of PAO1 biofilm formation – strain PAO1, LB-PBS medium, absorbance 600 nm, primary screen (AID 1176). The following applies: P. aeruginosa PAO1 growth/biofilm, A600, 12 h; higher = more signal.
The nature of test [8]: growth modulation of vineyard yeast isolate – strain RM11-1a, OD600, basal, 24 h, primary screen (AID 1177).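 Also: cultures grown under basal conditions with no added stressor.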 The following applies: S. cerevisiae RM11-1a growth, OD600, 24 h; higher = more signal, called active from +8 up or from −8 down unless noted.
Test [9] in a line: growth of efflux-deficient E. coli DRC39 – strain DRC39, OD650, 24 h, E. coli filamentation inducers, primary screen (AID 1178).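 Also: growth measured as culture turbidity by optical density at 650 nm.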 The note with it: E. coli DRC39 acrAB; higher = more signal, called active from +8 up or from −8 down unless noted.
Test [10] can be described thus: growth of efflux-deficient E. coli DRC39 – strain DRC39, OD650, 48 h, E. coli filamentation inducers, primary screen (AID 1179).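 Also: screen aims at cell division blockers that make cells filament.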 The note with it: E. coli DRC39 delta-acrAB growth, higher = more signal, called active from +8 up or from −8 down unless noted.
Test [11] in a line: viability profiling in RPMI8226 myeloma cells – cell-based, resazurin fluorescence, basal, 24 h, PK04 Diversity Set, profiling panel (AID 1180).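 Also: RPMI8826 multiple myeloma cell line at 5000 cells per well.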 The following applies: higher = more signal; RPMI8226 viability, resazurin fluorescence, 24 h unless noted.
The target in test [12] is E3 ubiquitin-protein ligase XIAP (Homo sapiens) (UniProt P98170). Description: small molecules binding XIAP protein – biophysical, small-molecule microarray, fluorescence 635 nm, primary screen (AID 1181).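 Also: score merges 667 nm emission and signal to noise over triplicate slides.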 The note with it: higher = more signal.
Chain of E3 ubiquitin-protein ligase XIAP (Homo sapiens) (P98170 whole entry, looked up, the tested form may be a part): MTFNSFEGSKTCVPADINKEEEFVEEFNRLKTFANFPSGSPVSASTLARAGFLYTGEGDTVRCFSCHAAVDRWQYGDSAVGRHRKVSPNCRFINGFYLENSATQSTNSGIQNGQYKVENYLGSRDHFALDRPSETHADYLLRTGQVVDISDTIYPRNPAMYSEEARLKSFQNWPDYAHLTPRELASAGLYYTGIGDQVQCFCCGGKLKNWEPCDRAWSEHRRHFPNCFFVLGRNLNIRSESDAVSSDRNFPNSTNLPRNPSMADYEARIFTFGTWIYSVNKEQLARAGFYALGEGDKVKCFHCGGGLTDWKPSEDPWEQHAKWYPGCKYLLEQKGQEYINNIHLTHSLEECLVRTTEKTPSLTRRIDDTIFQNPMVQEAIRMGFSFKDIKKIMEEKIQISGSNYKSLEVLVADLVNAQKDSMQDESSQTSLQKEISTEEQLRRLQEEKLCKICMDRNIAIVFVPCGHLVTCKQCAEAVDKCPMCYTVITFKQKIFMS
Test [13] relates to XIP peptide (Xip251-270) binding. Put plainly: XIP fragment 251-270 binding compounds – biochemical, small-molecule microarray, fluorescence 635/667 nm, 0.1 µg/mL protein, primary screen (AID 1182). The following applies: fluorescent protein binding, 635 nm; higher = more signal, called active from +8 up or from −8 down unless noted.
The subject of the next test is XIP peptide (Xip251-270). Description: compounds binding XIP fragment 251-270 – biochemical, small-molecule microarray, fluorescence 635/667 nm, 0.5 µg/mL protein, primary screen (AID 1183). The following applies: fluorescence 635 nm, higher = more signal.
Test [14] in a line: blood-stage malaria parasite viability loss – strain 3D7, DAPI fluorescence, 100 nL, primary screen (AID 1184).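 Also: parasites grown inside human red blood cells in medium with human serum.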 The following applies: P. falciparum 3D7 growth, 3 d, higher = more signal.
The target of test [15] is Homeobox protein Hox-A13 (Mus musculus) (UniProt Q62424). Description: disruptors of Hoxa13 oligonucleotide interaction – biochemical, fluorescence polarization, labeled oligonucleotide, primary screen (AID 1185). The following applies: Hoxa13:DNA binding, 15 min; higher = more signal, called active from +8 up or from −8 down unless noted.
Chain of Homeobox protein Hox-A13 (Mus musculus) (Q62424 whole entry, looked up): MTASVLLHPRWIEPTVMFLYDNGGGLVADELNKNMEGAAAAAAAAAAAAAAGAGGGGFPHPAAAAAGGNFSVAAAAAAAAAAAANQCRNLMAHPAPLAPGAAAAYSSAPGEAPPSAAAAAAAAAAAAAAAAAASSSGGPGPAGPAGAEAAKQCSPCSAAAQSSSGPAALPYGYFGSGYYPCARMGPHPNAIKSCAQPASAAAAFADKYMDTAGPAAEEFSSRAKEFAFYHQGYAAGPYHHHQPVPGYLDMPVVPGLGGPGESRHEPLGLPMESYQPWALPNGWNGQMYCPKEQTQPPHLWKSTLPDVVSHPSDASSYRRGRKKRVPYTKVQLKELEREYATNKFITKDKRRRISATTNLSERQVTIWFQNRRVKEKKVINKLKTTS
The nature of test [16]: blockers of DNA damage checkpoint Chk1 activation – imaging, HeLa, hydroxyurea, phospho-Chk1 antibody, percent positive cells, primary screen (AID 1186). The note with it: hydroxyurea-induced phospho-Chk1 immunofluorescence imaging, higher = more signal.
The nature of test [17]: blockers of DNA damage checkpoint Chk1 activation – imaging, HeLa, hydroxyurea, phospho-Chk1 nuclear intensity, primary screen (AID 1187). The following applies: hydroxyurea-induced phospho-Chk1 immunofluorescence imaging, higher = more signal.
In test [18] the target is Adenosylmethionine-8-amino-7-oxononanoate aminotransferase (Mycobacterium tuberculosis (strain ATCC 25618 / H37Rv)) (UniProt P9WQ81). Put plainly: inhibition of purified M. tuberculosis BioA – biochemical, plate reader, cherry-pick samples, dose response (AID 651683).
Chain of Adenosylmethionine-8-amino-7-oxononanoate aminotransferase (Mycobacterium tuberculosis (strain ATCC 25618 / H37Rv)) (P9WQ81 whole entry, looked up): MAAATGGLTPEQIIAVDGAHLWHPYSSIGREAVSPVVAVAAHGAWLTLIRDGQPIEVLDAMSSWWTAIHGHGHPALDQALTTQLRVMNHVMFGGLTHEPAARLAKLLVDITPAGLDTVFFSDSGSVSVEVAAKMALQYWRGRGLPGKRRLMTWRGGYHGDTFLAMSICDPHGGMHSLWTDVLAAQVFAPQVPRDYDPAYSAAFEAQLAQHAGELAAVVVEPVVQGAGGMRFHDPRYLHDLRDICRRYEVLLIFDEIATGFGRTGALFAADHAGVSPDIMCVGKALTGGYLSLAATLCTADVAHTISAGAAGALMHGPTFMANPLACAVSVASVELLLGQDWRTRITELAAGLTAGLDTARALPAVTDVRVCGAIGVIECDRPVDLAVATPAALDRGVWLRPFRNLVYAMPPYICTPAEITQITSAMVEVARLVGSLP
The nature of test [19]: C. neoformans lysis by adenylate kinase leakage – AK release luminescence, cherry-picks, dose response (AID 687000;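 active = fitted dose curve reaches 40% lysis signal rise at or below the highest valid concentration tested for that sample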;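 also: luminescent detection of adenylate kinase leaking from lysed yeast; 0% = median neutral control signal and 100% = double that signal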).

As to `C[C@@H]1CN([C@@H](C)CO)C(=O)CCCn2nncc2CO[C@H]1CN(C)C(=O)Oc1cccc2ccccc12`, the result in [1] and in [2] was inactive.
Turning to `CC[C@H](C)[C@@H]1NC(=O)CNC(=O)c2csc(n2)[C@H](C(C)(C)O)OC(=O)C(C)(C)[C@H](CCCC(C)(Cl)Cl)OC(=O)c2csc1n2`, the call in test [2] was inactive.
Take `OCc1ccc(C2=CC(c3cccs3)N(Cc3cccc(OC(F)(F)F)c3)CC2)cc1` (configuration not stated): the z-score is -0.0049 in [3]; -1.22 (inactive) in test [4]; -0.126 (inactive) in [5]; -0.223 (inactive) in [7]; -0.449 (inactive) in test [8]; 0.301 (inactive) in [9]. In addition, the z-score is -0.544 (inactive) in test [10]; 0.341 in test [11]; -3.09 in test [14]; -1.91 (inactive) in test [15]; -0.308 (inactive) in [16]; -0.44 (inactive) in test [17]. Also, the composite z-score in test [6] is -4.15 (inactive); in [12], -0.192; in [13], 0.209 (inactive); in the test on XIP peptide (Xip251-270), -0.0913.
As for `Cc1ccc(NCc2nnc(SCC(=O)N3CCc4ccccc43)n2C)cc1`, the compound was classed as inactive in test [18].
Regarding `CN1c2ccc(-c3cccc(F)c3)cc2[C@@H]2[C@@H](CCN2C(=O)c2ccncc2)[C@H]1CO`, the call in test [18] was inactive.
Regarding `O=C(c1ccncc1)N1CC[C@@H]2[C@@H](CO)Nc3ccc(Br)cc3[C@@H]21`, the compound was called inactive in test [18].
Turning to `Cc1ccc(S(=O)(=O)N(C)C)cc1NC(=O)CSc1nncs1`, the compound was classed as inactive in test [18].
`Nc1cc(C(=O)O)ccc1Nc1ccccc1`: the compound was called inactive in test [18].
As for `CCCc1cc2c(n1Cc1ccc(C)cc1)C(C)C1CN(C(=O)c3ccccc3)C(C)(C(=O)OC)C21` (configuration not stated), the z-score is -0.492 in [3]; -0.283 (inactive) in [4]; -1.04 (inactive) in test [5]; 0.355 (inactive) in test [7]; -0.654 (inactive) in test [8]; 0.103 (inactive) in [9]. In addition, the z-score in test [10] is 0.357 (inactive); in [11], -1.11; in test [14] it was -0.0901; in [15] it was -2.8 (inactive); in test [16], -0.364 (inactive); in test [17], 0.0089 (inactive). The composite z-score is -1.07 (inactive) in test [6], 0.174 in test [12], 0.707 (inactive) in test [13] and 0.73 in the test with XIP peptide (Xip251-270).
In the case of `O=C(C[C@H]1C[C@H]2c3cc(NC(=O)c4cccnc4)ccc3O[C@H]2[C@H](CO)O1)NCc1ccccn1`, the call in [18] was inactive.
For `CCCc1cc2c(n1Cc1ccco1)C(C)C1CN(C(=O)c3ccccc3)C(C)(C(=O)OC)C21` (configuration not stated), the z-score in test [3] is -1.24; in [4] it was -0.0767 (inactive); in test [5], -1.85 (inactive); in test [7], 1.9 (inactive); in test [8] it was 0.264 (inactive); in test [9], -1.25 (inactive). Besides, the z-score was -0.951 (inactive) in test [10]; -1.3 in [11]; 0.0125 in test [14]; -4.51 (inactive) in [15]; 0.586 (inactive) in test [16]; 0.875 (inactive) in test [17]. In addition, the composite z-score in [6] was -0.455 (inactive); in test [12] it was 0.471; in [13], 1.32 (inactive); in the test on XIP peptide (Xip251-270), 0.741.
Consider `CCCc1cc2c(n1Cc1cccc(Cl)c1)C(C)C1CN(C(=O)c3ccccc3)C(C)(C(=O)OC)C21` (configuration not stated), for which the z-score was -1.04 in [3]; 0.773 (inactive) in test [4]; -1.7 (inactive) in test [5]; 0.619 (inactive) in test [7]; 0.616 (inactive) in test [8]; -0.423 (inactive) in [9]. Besides, the z-score is -0.0676 (inactive) in [10]; -1.56 in test [11]; -0.413 in test [14]; -5.79 (inactive) in [15]; 0.251 (inactive) in test [16]; 0.861 (inactive) in [17]. The composite z-score in test [6] is -0.403 (inactive); in [12], 0.621; in test [13] it was 1.12 (inactive); in the test with XIP peptide (Xip251-270), -0.589.
Consider `CCCC[C@@H]1C[C@H]1[C@@H](NP(=O)(c1ccccc1)c1ccccc1)c1ccc(Cl)cc1`, for which the z-score was 1.46 in test [3]; -1.14 (inactive) in [4]; 0.105 (inactive) in test [5]; 0.122 (inactive) in [7]; -0.357 (inactive) in [8]; -0.429 (inactive) in test [9]. Moreover, the z-score is -0.363 (inactive) in test [10]; -0.0326 in [11]; 0.0345 in test [14]; -2.17 (inactive) in [15]; 0.368 (inactive) in test [16]; 0.316 (inactive) in [17]. Further, the composite z-score is -0.717 (inactive) in test [6], 0.0077 in [12], 0.156 (inactive) in test [13] and -0.337 in the test on XIP peptide (Xip251-270).
With `CC1N(P(=O)(c2ccccc2)c2ccccc2)CC(O)(c2ccccc2)CC12CC2` (configuration not stated), the z-score is -0.964 and 0.138 in test [3]; 2.47 (inactive) and 0.135 (inactive) in test [4]; -1.13 (inactive) and -0.22 (inactive) in test [5]; 0.495 (inactive) and 0.178 (inactive) in test [7]; 1.23 (inactive) and -0.154 (inactive) in test [8]; -0.611 (inactive) and -0.406 (inactive) in test [9]. Further, the z-score was 0.0506 (inactive) and -0.0402 (inactive) in test [10]; -1.54 and 0.553 in test [11]; 0.2 and -0.527 in test [14]; -3.23 (inactive) and -3.55 (inactive) in [15]; 0.694 (inactive) and 0.475 (inactive) in [16]; 0.608 (inactive) and 0.341 (inactive) in test [17]. Besides, the composite z-score in [6] is 0.296 (inactive) and -0.264 (inactive); in [12], -0.193 and -0.25; in test [13], 0.51 (inactive) and -0.0366 (inactive); with XIP peptide (Xip251-270), 0.547 and 0.382.
For the compound `CC(=O)OC1(C)CC(C)C(=O)C(C(O)CC2CC(=O)NC(=O)C2)C1` (configuration not stated), the compound was called inactive in [19] and in test [2].
Consider `O=C(CN1C(=O)/C(=C/c2cccc(Br)c2)SC1=S)Nc1cccnc1`, for which, in test [18], the call was inactive.
Same read-out and setting: in the case of `CCOc1ccc(-n2c(SCC(N)=O)nc3c(c2=O)SCC3)cc1` it was “inactive”; in that of `CC(Oc1cc2oc(=O)c3c(c2cc1Cl)CCC3)C(=O)NCc1cccnc1` (configuration not stated), “inactive”; in that of `COc1ccccc1-c1cc(C(F)(F)F)nc(S(=O)(=O)CCCC(=O)O)n1`, “inactive”.
Regarding `OCc1ccc(C2=CC(C3CC3)N(Cc3sc4ccccc4c3Cl)CC2)cc1` (configuration not stated), the z-score was -0.0351 in test [3]; -4.2 (inactive) in test [4]; -1.43 (inactive) in test [5]; -0.411 (inactive) in test [7]; 1.76 (inactive) in test [8]; -1.71 (inactive) in [9]. Further, the z-score is -1.33 (inactive) in [10]; -1.37 in test [11]; -3.04 in test [14]; 3.12 (inactive) in test [15]; -0.6 (inactive) in [16]; -0.744 (inactive) in [17]. Further, the composite z-score in [6] was -1.3 (inactive); in [12], 0.539; in test [13], 1.51 (inactive); in the test on XIP peptide (Xip251-270), 0.625.

Source of the values: PubChem BioAssay.
